Experimental findings from PubChem BioAssay (NCATS) are described below.

A number with no mark means an inactive call. Inconclusive results are not listed. The source made the active and inactive calls. Unless noted, the call rests on the fitted dose curve; in most records, active means well fitted curve in the direction sought with a large enough effect; inconclusive means small, poorly fitted or top-dose-only effect, or another doubt; inactive means no such curve, though single readings can be large; an effect the other way counts as inactive or inconclusive.

Experiment [1] deals with NIH3T3. Kind of experiment: qHTS assay to identify novel small-molecules to repurpose for Merkel cell carcinoma treatment (AID 1296009). Further: nearly all actives have a fitted effect of over 60% in size. Further: potency means the concentration at half of the fitted maximal effect. The following applies: MCC and control cell lines, CellTiter-Glo viability, 72 h; at 44.8 µM (top of the series) unless noted. The method, boiled down: (§1)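 qHTS format: cells treated with library compounds in DMSO across 8 (NPC) or 11 (MIPE) concentrations. Readout after 72 hr at 37 degree celsius was CellTiter-Glo luminescence.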

Experiment [2] concerns C33A. Kind of experiment: Primary qHTS to identify gynecologic anti-cancer compounds using libraries of approved drugs and bioactive compounds (AID 1345084). Further: on the % scale 0 is the no-effect control and ±100 the full control effect; nearly all actives have a fitted effect of over 55% in size. As to conditions: Gynecologic cancer cell panel viability, ATPlite luminescence, 48 h; series mostly up to 57.5 µM. The method, boiled down: (§2)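 Five-concentration response, 48 h; readout is ATP-driven luciferase luminescence.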
(qHTS replaces the single test concentration by a dilution series.)

In experiment [3] the test system is CAOV3. The experiment is described as above. The following applies: Gynecologic cancer cell panel viability, ATPlite luminescence, 48 h; series mostly up to 57.5 µM. The method, boiled down: as §2
In general terms: In ATP-based viability assays light output follows the ATP content of the culture.

In experiment [4] the test system is CASKI. The description is as above. The following applies: Gynecologic cancer cell panel viability, ATPlite luminescence, 48 h; series mostly up to 57.5 µM. The method, boiled down: as §2
For experiment [5], the system named is Es-2. The experiment is described as above. As to conditions: Gynecologic cancer cell panel viability, ATPlite luminescence, 48 h; series mostly up to 57.5 µM. The method, boiled down: as §2
The test system of experiment [6] is HeLa. The experiment is described as above. The following applies: Gynecologic cancer cell panel viability, ATPlite luminescence, 48 h; series mostly up to 57.5 µM. The method, boiled down: as §2
The subject of experiment [7] is Hek293T. The experiment is described as above. As to conditions: Gynecologic cancer cell panel viability, ATPlite luminescence, 48 h, control line for the selectivity index; series mostly up to 57.5 µM. The method, boiled down: as §2
The subject of experiment [8] is JEG-3. The experiment is described as above. As to conditions: Gynecologic cancer cell panel viability, ATPlite luminescence, 48 h; series mostly up to 57.5 µM. The method, boiled down: as §2
The test system of experiment [9] is OV90. The description is as above. As to conditions: Gynecologic cancer cell panel viability, ATPlite luminescence, 48 h; series mostly up to 57.5 µM. The method, boiled down: as §2
The subject of experiment [10] is PA-1. The description is as above. As to conditions: Gynecologic cancer cell panel viability, ATPlite luminescence, 48 h; series mostly up to 57.5 µM. The method, boiled down:
as §2

Experiment [11] relates to SKOV3. Described as above. The following applies: Gynecologic cancer cell panel viability, ATPlite luminescence, 48 h; series mostly up to 57.5 µM. The method, boiled down:
as §2

For experiment [12], the system named is Tov-21-G. The experiment is described as above. As to conditions: Gynecologic cancer cell panel viability, ATPlite luminescence, 48 h; series mostly up to 57.5 µM. The method, boiled down:
as §2

Experiment [13] has as its system Tov112D. Described as above. The following applies: Gynecologic cancer cell panel viability, ATPlite luminescence, 48 h; series mostly up to 57.5 µM. The method, boiled down:
as §2

In experiment [14] the test system is MKL-2. Kind of experiment: qHTS assay to identify novel small-molecules to repurpose for Merkel cell carcinoma treatment (AID 1296009). Further: nearly all actives have a fitted effect of over 60% in size. Further: potency means the concentration at half of the fitted maximal effect. As to conditions: MCC and control cell lines, CellTiter-Glo viability, 72 h; series mostly up to 46 µM. The method, boiled down:
as §1

Experiment [15] concerns UISO. Described as above. As to conditions: MCC and control cell lines, CellTiter-Glo viability, 72 h; series mostly up to 46 µM. The method, boiled down:
as §1

Experiment [16] has as its system WaGa. The description is as above. The following applies: MCC and control cell lines, CellTiter-Glo viability, 72 h; series mostly up to 46 µM. The method, boiled down:
as §1

The subject of experiment [17] is astro. Description: Drug repurposing screens with cells derived from glioblastoma tumor samples (AID 1345199). Further: on the % scale 0 is the no-effect control and ±100 the full control effect; nearly all actives have a fitted effect of over 40% in size. The following applies: viability, ATP luminescence, 48 h; series mostly up to 91.6 µM. The method, boiled down: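 Four patient lines of CD133+ GBM neurospheres were screened at several concentrations; hits were retested in those lines plus three slower-growing GBM lines, using 48-hour treatment and ATP-based viability.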

The target of experiment [18] is Nuclear receptor subfamily 1 group I member 2 (Rattus norvegicus) (UniProt Q9R1A7). Description: qHTS assay for small molecule activators of the rat pregnane X receptor (rPXR) signaling pathway (AID 651751; call rule not given here; further: 0% is about no effect). As to conditions: rPXR reporter cells, luciferase (One-Glo), 24 h.
Sequence of Nuclear receptor subfamily 1 group I member 2 (Rattus norvegicus) (Q9R1A7 whole entry, looked up): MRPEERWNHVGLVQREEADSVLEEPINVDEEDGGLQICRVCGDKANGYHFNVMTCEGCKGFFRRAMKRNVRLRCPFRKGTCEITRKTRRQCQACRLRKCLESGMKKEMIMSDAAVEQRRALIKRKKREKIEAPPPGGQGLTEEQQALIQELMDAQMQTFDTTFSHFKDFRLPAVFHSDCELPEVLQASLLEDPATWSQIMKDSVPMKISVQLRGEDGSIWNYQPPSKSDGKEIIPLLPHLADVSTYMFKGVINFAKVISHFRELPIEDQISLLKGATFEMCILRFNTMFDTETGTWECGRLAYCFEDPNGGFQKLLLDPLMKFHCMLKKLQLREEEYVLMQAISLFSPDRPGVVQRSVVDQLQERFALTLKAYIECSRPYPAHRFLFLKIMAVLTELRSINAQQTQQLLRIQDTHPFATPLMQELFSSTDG

`C=C(C(=O)O)C1CCC2(C)CCCC(C)(O)C2C1` (stereo unspecified): in experiment [1], the outcome was inactive. Also, the Potency entry in experiment [2], in experiment [3], in [4], in [5], in [6] and in [7] was “inactive” each time. Moreover, the Potency result in [8], in [9], in experiment [10], in experiment [11], in experiment [12] and in experiment [13] was “inactive” each time.
With `CC1(C)CC[C@]2(C(=O)O[C@@H]3O[C@H](CO)[C@@H](O)[C@H](O)[C@H]3O)CC[C@]3(C)C(=CCC4[C@@]5(C)CC[C@H](O[C@@H]6O[C@H](C(=O)O)[C@@H](O)[C@H](O[C@@H]7O[C@H](CO)[C@H](O)[C@H](O)[C@H]7O)[C@H]6O)C(C)(C)C5CC[C@]43C)C2C1` (stereo partly specified), the outcome in [1] was “inactive [at 9.27 µM]”. For the same compound, the activity change, negative = cytotoxicity in [2] is -1.04% [at 11.6 µM]; in experiment [3] it was 0.89% [at 11.6 µM]; in [4] it was -0.547% [at 11.6 µM]; in [5] it was -0.756% [at 11.6 µM]; in experiment [6], -6.39% [at 11.6 µM]; in [7] it was 7.67% [at 11.6 µM]. The activity change, negative = cytotoxicity in experiment [8] is 4.29% [at 11.6 µM]; in [9] it was 1.32% [at 11.6 µM]; in [10] it was -14.7% [at 11.6 µM]; in experiment [11], 12.6% [at 11.6 µM]; in experiment [12] it was -0.142% [at 11.6 µM]; in experiment [13], -2.13% [at 11.6 µM].
For `Cc1c2cc(c(C(=O)O)c1C)OC1OC(C(O)C(O)C1O)C(O)C(O)C1OC(O2)C(O)C(O)C1O` (stereo unspecified), the outcome in [1] was “inactive [at 17.4 µM]”. Further, the Potency entry in experiment [2], in experiment [3], in experiment [4], in experiment [5], in [6] and in experiment [7] was “inactive” throughout. Besides, the Potency entry in experiment [8], in [9], in [10], in [11], in experiment [12] and in experiment [13] was “inactive” throughout.
In the case of `C=C1CCC2C(C)(COC(C)=O)CCCC2(C)C1CCC(C)CC(=O)O` (stereo unspecified), the result in experiment [1] was inactive. The Potency result in experiment [2], in [3], in experiment [4], in [5], in experiment [6] and in experiment [7] was “inactive” in each case. The Potency entry in experiment [8], in experiment [9], in experiment [10], in experiment [11], in experiment [12] and in experiment [13] was “inactive” each time.
Consider `C[C@@H]1O[C@@H](O[C@H]2[C@H](OC(=O)[C@]34CCC(C)(C)C[C@H]3C3=CCC5[C@@]6(C)C[C@H](O)[C@H](O[C@@H]7O[C@H](CO)[C@@H](O)[C@H](O)[C@H]7O)[C@@](C)(CO)C6[C@H](O)C[C@@]5(C)[C@]3(C)C[C@H]4O)OC[C@H](O)[C@@H]2O)[C@H](O)[C@H](O)[C@H]1O[C@@H]1OC[C@@H](O)[C@H](O[C@H]2OC[C@](O)(CO)[C@H]2O)[C@H]1O` (stereo partly specified), for which, in experiment [1], the outcome is “inactive [at 9.27 µM]”. The activity change, negative = cytotoxicity was 6.39% [at 6.55 µM] in experiment [2]; 27.3% [at 6.55 µM] in experiment [3]; -4.03% [at 6.55 µM] in [4]; 1.52% [at 6.55 µM] in experiment [5]; 19.6% [at 6.55 µM] in [6]; -3.35% [at 6.55 µM] in experiment [7]. Also, the activity change, negative = cytotoxicity in experiment [8] is 13.7% [at 6.55 µM]; in experiment [9] it was -6.86% [at 6.55 µM]; in experiment [10], 24.7% [at 6.55 µM]; in experiment [11] it was 19.1% [at 6.55 µM]; in [12], 8.26% [at 6.55 µM]; in experiment [13], 8.3% [at 6.55 µM].
Take `CC(=O)N[C@@H](C(=O)O[C@H]1CCC(C)(C)[C@@H]2CCC3=C(COC3=O)[C@@]12C)C(C)C`: the result in experiment [1] was inactive. Also, the Potency entry in [2], in [3], in experiment [4], in experiment [5], in experiment [6] and in experiment [7] was “inactive” throughout. The Potency result in [8], in experiment [9], in [10], in [11], in experiment [12] and in experiment [13] was “inactive” each time.
Turning to `Cc1ccc(N)cc1O`, the Potency was 6.11 µM (active) in experiment [14], 24.3 µM (active) in experiment [15] and 6.11 µM (active) in [16]. Further, the Potency entry in experiment [5], in experiment [6], in [7] and in experiment [17] was “inactive” each time. In experiment [18], the max response is 0.897%.
